Assay results published in publication PMC4242493, “Sequence specificity incompletely defines the genome-wide occupancy of Myc”.
In all, about 33,000 sequences were measured (“normalized occupancy”: median about 0.075, highest 2% from about 0.095 on). The entries come from a sample that favours the highest values as a whole.

What follows are sequences tested against MaxL homodimer (Homo sapiens, UniProt P61244 1-160) (assay: universal protein-binding microarray (PBM); PBS-based mixture, 10 nM His-tagged protein dimer, 2% milk, 200 ng/uL BSA, 50 ng/uL salmon testes DNA, 0.02% TX-100; detection with Alexa 488 anti-His antibody;; high values mean tight binding). Details: protein: recombinant; tags: C-terminal His-tag (pET21a); chain copies: 2; dsDNA, one strand shown.
MaxL homodimer, sequence (P61244 whole entry): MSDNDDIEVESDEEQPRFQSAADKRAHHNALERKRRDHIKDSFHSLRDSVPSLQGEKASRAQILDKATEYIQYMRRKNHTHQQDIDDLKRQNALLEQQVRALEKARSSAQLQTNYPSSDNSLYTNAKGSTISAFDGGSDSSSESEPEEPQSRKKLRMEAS
Method in brief: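 A His-tagged protein dimer at 10 nM was incubated on Agilent 4 x 44 K arrays of the 'all 10-mer' universal design, then labelled with 10 ng/μL fluorophore-conjugated anti-His antibody and scanned on a GenePix 4400A. A fluorescence intensity was assigned to each 8-mer. Binding occupancy is each such intensity normalised to that of the highest-ranked one.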
For AACGTCCA, the binding signal was 0.0778 normalized occupancy. CAGAGACC gave a binding signal of 0.0727 normalized occupancy. Sequence CCACGCAC has a binding signal of 0.0964 normalized occupancy. In the case of CTACAGAG, the binding signal is reported as 0.0735 normalized occupancy. For AACAATGC, the binding signal was 0.0816 normalized occupancy. In the case of ACGCGAAG, the binding signal is reported as 0.0765 normalized occupancy. Sequence CTCATGAC has a binding signal of 0.0906 normalized occupancy. ACGTGAAA gave a binding signal of 0.097 normalized occupancy. In the case of GCATGTGA, the binding signal is reported as 0.157 normalized occupancy. CACGCCCA was tested, and the binding signal was 0.0892 normalized occupancy. With AACATGCT the binding signal was 0.0905 normalized occupancy. CCATGCGG showed a binding signal of 0.145 normalized occupancy. Work on TACGTAGA yielded a binding signal of 0.0768 normalized occupancy. With CGAGCGCA the binding signal was 0.0729 normalized occupancy. Sequence CATTAGAA has a binding signal of 0.0752 normalized occupancy. GACATGAA gave a binding signal of 0.0775 normalized occupancy. With AAGACATG the binding signal was 0.0912 normalized occupancy. In the case of GATGCAAA, the binding signal is reported as 0.0761 normalized occupancy. Work on CGCATGGC yielded a binding signal of 0.127 normalized occupancy. For CTCAATCA, the binding signal was 0.0801 normalized occupancy. With AGCACATC the binding signal was 0.0841 normalized occupancy. For CAGCCGCA, the binding signal was 0.0718 normalized occupancy. Sequence TCTTCGCA has a binding signal of 0.0796 normalized occupancy. In the case of CGCACGCA, the binding signal is reported as 0.0894 normalized occupancy. ATTAGCGG showed a binding signal of 0.0719 normalized occupancy. For CCCATGAA, the binding signal was 0.0827 normalized occupancy. Work on GATGTGTA yielded a binding signal of 0.0848 normalized occupancy. TCTCACAA gave a binding signal of 0.0786 normalized occupancy. For ACCGTCCA, the binding signal was 0.0727 normalized occupancy. With CAAGTGGC the binding signal was 0.0744 normalized occupancy. Work on CATGCTAA yielded a binding signal of 0.091 normalized occupancy. ACTTAAAT gave a binding signal of 0.0746 normalized occupancy. In the case of GGAATCCC, the binding signal is reported as 0.0772 normalized occupancy. Work on ATACGCGC yielded a binding signal of 0.0771 normalized occupancy. With ATGTCAAT the binding signal was 0.0778 normalized occupancy. AGGTTTTA was tested, and the binding signal was 0.0742 normalized occupancy. Work on CATATGGA yielded a binding signal of 0.095 normalized occupancy. With CGTGATCC the binding signal was 0.0811 normalized occupancy. ACCCGCTG gave a binding signal of 0.0761 normalized occupancy. With AAACGTTA the binding signal was 0.0739 normalized occupancy. Work on GATCATGC yielded a binding signal of 0.101 normalized occupancy. CACGAGTA was tested, and the binding signal was 0.103 normalized occupancy. In the case of CTATGCGC, the binding signal is reported as 0.075 normalized occupancy. For GAGTGTAC, the binding signal was 0.0756 normalized occupancy. For CATGCAGC, the binding signal was 0.0946 normalized occupancy. With ACCTCGTG the binding signal was 0.156 normalized occupancy. In the case of ATTCAGTA, the binding signal is reported as 0.0734 normalized occupancy. For AACGCGTC, the binding signal was 0.0723 normalized occupancy. For AAATGCGT, the binding signal was 0.0858 normalized occupancy. Sequence AACATGCC has a binding signal of 0.089 normalized occupancy. In the case of AAACGTAA, the binding signal is reported as 0.0743 normalized occupancy. With CCATAGCC the binding signal was 0.0762 normalized occupancy. For ATACACGA, the binding signal was 0.0889 normalized occupancy. For GCGTGCTA, the binding signal was 0.117 normalized occupancy. CCCCGCAG gave a binding signal of 0.072 normalized occupancy. ACCACGGC gave a binding signal of 0.0743 normalized occupancy. For ACGGCATA, the binding signal was 0.0754 normalized occupancy. CTAAGGTC showed a binding signal of 0.0732 normalized occupancy. GAAGGTGC gave a binding signal of 0.0733 normalized occupancy. Work on ACGTGCTG yielded a binding signal of 0.0935 normalized occupancy. With ACGCGTAA the binding signal was 0.0882 normalized occupancy. Sequence GAGCTATA has a binding signal of 0.0729 normalized occupancy. With GCTCCCAC the binding signal was 0.075 normalized occupancy. Sequence AGAACGTA has a binding signal of 0.0742 normalized occupancy. In the case of ACATGGAC, the binding signal is reported as 0.0847 normalized occupancy. With CATGGAGG the binding signal was 0.0891 normalized occupancy. AACACGGT showed a binding signal of 0.0777 normalized occupancy. Work on AATAACGT yielded a binding signal of 0.0823 normalized occupancy. Work on CATGTGAC yielded a binding signal of 0.168 normalized occupancy. Sequence CGATGTGA has a binding signal of 0.0833 normalized occupancy. GATGAAAC gave a binding signal of 0.0811 normalized occupancy. CGTGTGGA was tested, and the binding signal was 0.0865 normalized occupancy. In the case of CGCAACTA, the binding signal is reported as 0.0738 normalized occupancy. With CCTTTATA the binding signal was 0.0822 normalized occupancy. Work on GGACATGA yielded a binding signal of 0.0803 normalized occupancy. With TATGCTCA the binding signal was 0.0848 normalized occupancy. With AACATCAC the binding signal was 0.0837 normalized occupancy. With AGGTGTAG the binding signal was 0.0785 normalized occupancy. In the case of ATGTGGAA, the binding signal is reported as 0.0936 normalized occupancy. For AATGAGGC, the binding signal was 0.0776 normalized occupancy. AGTGCCTC showed a binding signal of 0.0729 normalized occupancy. ACGCGTCG showed a binding signal of 0.0769 normalized occupancy. Work on CGATGCTC yielded a binding signal of 0.0773 normalized occupancy. For AGTGACCA, the binding signal was 0.0753 normalized occupancy. GCCTGCCA gave a binding signal of 0.072 normalized occupancy. Sequence AACGCAAG has a binding signal of 0.073 normalized occupancy. Sequence CTCAGTAC has a binding signal of 0.0743 normalized occupancy. In the case of ACACGCAA, the binding signal is reported as 0.087 normalized occupancy. With AGATGCAG the binding signal was 0.0757 normalized occupancy. GAATGCAC gave a binding signal of 0.0772 normalized occupancy. In the case of GCGACAGC, the binding signal is reported as 0.0756 normalized occupancy. GACAAAAC showed a binding signal of 0.0749 normalized occupancy. Sequence ACACCAAG has a binding signal of 0.0798 normalized occupancy. ACGCGTTC showed a binding signal of 0.0785 normalized occupancy. With CATGCTGA the binding signal was 0.112 normalized occupancy. For CCACGCGA, the binding signal was 0.131 normalized occupancy. AGGCATAG was tested, and the binding signal was 0.0784 normalized occupancy. For CAACGTAG, the binding signal was 0.0762 normalized occupancy. With ATGCCACA the binding signal was 0.0905 normalized occupancy. For GCATTCTA, the binding signal was 0.0844 normalized occupancy. ATGAGGGC gave a binding signal of 0.0956 normalized occupancy. With CAATGCTC the binding signal was 0.0774 normalized occupancy. Sequence ACGAGAGG has a binding signal of 0.0776 normalized occupancy. Sequence ACCACGTA has a binding signal of 0.0816 normalized occupancy. In the case of AACGTAGC, the binding signal is reported as 0.0749 normalized occupancy. CACACGAA was tested, and the binding signal was 0.0853 normalized occupancy. CATGTTGA showed a binding signal of 0.0943 normalized occupancy. In the case of AAATGCTG, the binding signal is reported as 0.0762 normalized occupancy. For CATCTCAA, the binding signal was 0.0793 normalized occupancy. For ACATATGC, the binding signal was 0.0976 normalized occupancy. For ATAGTGAA, the binding signal was 0.0751 normalized occupancy. In the case of GTTCTCCA, the binding signal is reported as 0.0767 normalized occupancy. ATAGCGAA showed a binding signal of 0.0727 normalized occupancy. Work on AGCATTCA yielded a binding signal of 0.0761 normalized occupancy. GCGAGCAA was tested, and the binding signal was 0.0723 normalized occupancy. With ATACGTGA the binding signal was 0.081 normalized occupancy. For CGTGTTAA, the binding signal was 0.0819 normalized occupancy. With ACCCTGCA the binding signal was 0.0751 normalized occupancy. Sequence AGGAACAG has a binding signal of 0.0793 normalized occupancy. Work on AATTTTCT yielded a binding signal of 0.0797 normalized occupancy. ATGGCACG gave a binding signal of 0.0985 normalized occupancy. For CAAAATGG, the binding signal was 0.0769 normalized occupancy. With ATGAGCGG the binding signal was 0.0799 normalized occupancy. With ACCTCATA the binding signal was 0.0788 normalized occupancy. Sequence ACGCCACG has a binding signal of 0.0993 normalized occupancy. Work on CATACACG yielded a binding signal of 0.097 normalized occupancy. In the case of AGAGTGCA, the binding signal is reported as 0.0743 normalized occupancy. GATGCCCA showed a binding signal of 0.0798 normalized occupancy. Work on GAGGCCCC yielded a binding signal of 0.0733 normalized occupancy. Sequence AGGCACAG has a binding signal of 0.075 normalized occupancy. For CGCACCAA, the binding signal was 0.0722 normalized occupancy. Work on CATATGCG yielded a binding signal of 0.105 normalized occupancy. For CAATCGAC, the binding signal was 0.0743 normalized occupancy. GCTTACCA gave a binding signal of 0.0723 normalized occupancy. For CAGGCACC, the binding signal was 0.0774 normalized occupancy. CAGGCATG showed a binding signal of 0.0964 normalized occupancy. Work on AGGTCTCA yielded a binding signal of 0.074 normalized occupancy. For GCAGGTAA, the binding signal was 0.0753 normalized occupancy. Work on AGGATGAC yielded a binding signal of 0.0813 normalized occupancy. CATGCTCC was tested, and the binding signal was 0.105 normalized occupancy. CTTTACCA showed a binding signal of 0.0764 normalized occupancy. For ACGTGACG, the binding signal was 0.0972 normalized occupancy. CCCCACGC gave a binding signal of 0.0979 normalized occupancy. Work on AGCATGAA yielded a binding signal of 0.0874 normalized occupancy. Work on CACGAGAC yielded a binding signal of 0.1 normalized occupancy. With AACACGAG the binding signal was 0.11 normalized occupancy. Work on CCGTACAC yielded a binding signal of 0.0886 normalized occupancy. GTACTACA gave a binding signal of 0.0864 normalized occupancy. AAGTGATA gave a binding signal of 0.0795 normalized occupancy. Sequence TGAGTTAA has a binding signal of 0.078 normalized occupancy. In the case of CTCAACCC, the binding signal is reported as 0.072 normalized occupancy. Sequence ACCACGCC has a binding signal of 0.102 normalized occupancy. For CCGTGCCA, the binding signal was 0.0772 normalized occupancy. ACACGCCG was tested, and the binding signal was 0.1 normalized occupancy. Work on AGTGCATG yielded a binding signal of 0.0988 normalized occupancy. GGGCGTTA gave a binding signal of 0.0774 normalized occupancy. Sequence GGCATGTA has a binding signal of 0.0812 normalized occupancy. With GTCATGAC the binding signal was 0.0806 normalized occupancy. With CCACGGGC the binding signal was 0.076 normalized occupancy. In the case of TCCTAAGA, the binding signal is reported as 0.0773 normalized occupancy. For ACCGTGTA, the binding signal was 0.0779 normalized occupancy. AATTAAAT was tested, and the binding signal was 0.0748 normalized occupancy. TAGTTAAA gave a binding signal of 0.0739 normalized occupancy. AGTGTCAT gave a binding signal of 0.0822 normalized occupancy. With GGCTTCCA the binding signal was 0.0728 normalized occupancy. Sequence TCGTGTAA has a binding signal of 0.0836 normalized occupancy. With CCGATGAC the binding signal was 0.0747 normalized occupancy. With AATATGGG the binding signal was 0.0882 normalized occupancy. CACTTCGG showed a binding signal of 0.0755 normalized occupancy. For GTGCCTTA, the binding signal was 0.0789 normalized occupancy. With GTTTCCTA the binding signal was 0.0787 normalized occupancy. With CTATGCAG the binding signal was 0.0757 normalized occupancy.
